Hits are enriched below; roughly 2.9% of the tested compounds scored in any of these assays.
MEKK2 mut-MEK5: MEK5 binding signal on mutant MEKK2 PB1, primary screen, biochemical, multiplex bead flow cytometry, Alexa488-MEK5; Alexa488-MEK5 binding to MEKK2 mutant; percent response, % at 10 µM; 0.35% of 290,000 active; AID 1530, 2009; in the data active means percent response above about 24%, passing the limit was not always enough
MEKK2 WT-MEK5: modulators of MEK5 binding to wildtype MEKK2, primary screen, biochemical, multiplex bead flow cytometry, Alexa488-MEK5; Alexa488-MEK5 binding to MEKK2 WT; actives lie on both sides; binding response (% of control), % at 10 µM; 1.1% of 290,000 active; in the data active means binding response below about 67% or above about 130%
B2AR ag: beta2AR agonists driving receptor internalization, primary screen, cell-based, FAP fluorogen, flow cytometry; AID 504454, 2011; 0.43% of 340,000 active; Am2.2-beta2AR cells; response, % (concentration not given with the values);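 active means response above a set limit, near 3 SD of response in nonfluorescent compounds, cut at about 42% in these data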
Target sequence (P07550 whole entry, looked up): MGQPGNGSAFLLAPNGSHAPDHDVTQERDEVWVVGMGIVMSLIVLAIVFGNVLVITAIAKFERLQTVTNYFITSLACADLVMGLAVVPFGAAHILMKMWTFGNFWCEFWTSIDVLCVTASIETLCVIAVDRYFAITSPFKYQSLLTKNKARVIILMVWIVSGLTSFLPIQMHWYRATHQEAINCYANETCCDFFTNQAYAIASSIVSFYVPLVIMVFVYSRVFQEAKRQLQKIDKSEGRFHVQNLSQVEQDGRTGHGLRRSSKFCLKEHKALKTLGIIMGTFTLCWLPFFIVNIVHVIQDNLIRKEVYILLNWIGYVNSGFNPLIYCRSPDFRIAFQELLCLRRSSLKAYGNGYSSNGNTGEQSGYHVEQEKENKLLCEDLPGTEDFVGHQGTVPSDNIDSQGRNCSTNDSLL
GRK2 aptamer HTS: compounds blocking aptamer binding on GRK2 – biochemical, human GRK2, bead flow cytometry, HTS, primary screen; inhibition of aptamer binding, % at 10 µM; Beta-adrenergic receptor kinase 1 (Homo sapiens), P25098; 0.59% of 330,000 active; FAM-aptamer displacement from GRK2;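 active means inhibition of aptamer binding above 40%, roughly 3 SD of noise, on plates passing a quality check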;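 further: median bead fluorescence of bound FAM aptamer so fluorescent compounds give negative values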
MEKK3 PB1 HTS: modulators of MEKK3-MEK5 PB1 binding, primary screen, biochemical, wildtype MEKK3, multiplex bead flow cytometry, Alexa488-MEK5; Mitogen-activated protein kinase kinase kinase 3 (Homo sapiens), Q99759; bead-based flow cytometry, Alexa488-MEK5 binding to MEKK3; actives lie on both sides; 0 = blocked by unlabeled MEK5, 100 = vehicle; binding response (% of control), % at 10 µM; 1.4% of 290,000 active; AID 1529, 2009;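 active means binding response more than 3 SD above or below the average of its plate-row segment, actives on both sides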;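 further: Alexa488 bead fluorescence after subtracting the streptavidin-only scavenger bead signal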
MEKK2wt confirm: modulators of MEK5 binding to wildtype MEKK2, confirmation, biochemical, single concentration, multiplex bead flow cytometry. 2.4% of 5,900 active. shares compounds with MEKK3 PB1 HTS. AID 1892, 2009. Alexa488-MEK5 binding to MEKK2 WT; actives lie on both sides. binding response (% of control), % at 10 µM; in the data active means binding response below about 16% or above about 210%; inactive means in between
MEKK2mut confirm: mutant MEKK2 PB1-MEK5 binding signal retest – biochemical, single concentration, multiplex bead flow cytometry, confirmation. 2% of 5,900 active. Alexa488-MEK5 binding to MEKK2 mutant. shares compounds with MEKK3 PB1 HTS. percent response, % at 10 µM; in the data active means percent response mostly above about 71%, no sharp cut-off; inactive means mostly below about 38%;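 further: higher means compound restores mutant binding toward wildtype level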
MEKK3 confirm: MEKK3 wild-type PB1 binding to MEK5, inhibitors, confirmation, biochemical, bead multiplex flow cytometry, single concentration, wildtype | shares compounds with MEKK3 PB1 HTS | Alexa488-MEK5 binding to MEKK3; hits give low values | binding response (% of control), % at 10 µM | 1.8% of 5,900 active | AID 1894, 2009;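 active means binding response below 72% of control, or above a set upper limit, though filed actives all read lower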
GRK2 CP1: GRK2 aptamer-displacing inhibitors, retest, confirmation, biochemical, cherry pick 1, bead flow cytometry. shares compounds with GRK2 aptamer HTS. bead-bound GRK2, FAM-aptamer displacement. aptamer displacement, % at 10 µM. 4% of 2,000 active. AID 504451, 2011;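 active means aptamer displacement above 40%, near three times the noise of non-fluorescent compounds, on plates passing quality checks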;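 further: negative values mostly reflect intrinsic compound fluorescence rather than true enhancement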
Aptamer quench SP: aptamer fluorescence quenching in GRK2 counter-screen | shares compounds with GRK2 aptamer HTS | Carboxyfluorescein RNA aptamer on beads, flow cytometry quenching; hits give low values | fluorescence response (% of DMSO), % at 10 µM | 2,000 tested, under 10 active | AID 504580;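 active means compounds that quench the bead-bound fluorescent RNA probe, cutting fluorescence to under half of the solvent control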;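 further: counterscreen run without GRK2 so only probe quenching by compound is measured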
GRK2 CP2: GRK2 aptamer-displacing inhibitors, hit retest, confirmation, biochemical, cherry pick 2, bead flow cytometry; shares compounds with GRK2 aptamer HTS; bead-bound GRK2, FAM-aptamer displacement; inhibition of aptamer binding, % at 10 µM; 360 tested, under 10 active; AID 504782, 2011;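 active means inhibition of aptamer binding above 40%, about triple the noise seen with nonglowing compounds, on plates passing quality control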;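 further: negative values mostly come from compounds that fluoresce themselves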
FAM quench SP: counter-screen for GRK2 binding hits: quenchers of fluorescent RNA aptamer; shares compounds with GRK2 aptamer HTS; carboxyfluorescein RNA aptamer beads, flow cytometry quenching; hits give low values; fluorescence response vs DMSO, % at 10 µM; 360 tested, under 10 active;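 active means response vs DMSO under 50%, meaning signal dropped by over half, treated as fluorescence quencher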;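 further: labelled aptamer on streptavidin beads without GRK2 as a quench counter-screen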
Hits are given with their value; i = inactive; nt = not tested or not shown; [ ] = another dose, or the depositor's remark.

SMILES	MEKK2 mut-MEK5	MEKK2 WT-MEK5	B2AR ag	GRK2 aptamer HTS	MEKK3 PB1 HTS	MEKK2wt confirm	MEKK2mut confirm	MEKK3 confirm	GRK2 CP1	Aptamer quench SP	others
CN(Cc1ccccc1)C(=O)COC(=O)CCC(=O)c1ccc(Cl)cc1	nt	nt	i	i	nt	nt	nt	nt	nt	nt
COC(=O)c1sc(NC(=O)COc2cccc(C)c2)nc1C	i	i	i	72	141	i	i	62	nt	nt	GRK2 CP2=i;FAM quench SP=i
CCN(CC)CCCN(C(=O)c1ccco1)c1nc(-c2ccc(Cl)cc2)cs1	39	169	i	66	i	i	i	i	i	i
Cc1c(C(=O)NC(=S)N(Cc2ccccc2)c2ccccn2)cccc1[N+](=O)[O-]	nt	nt	i	i	nt	nt	nt	nt	nt	nt
COc1ccc(-c2n(Cc3ccccc3)c3ccccc3[n+]2Cc2ccccc2)cc1	i	i	i	i	i	nt	nt	nt	nt	nt
COc1cc(CN2CCN(c3cc(C)ccc3C)CC2)cc([N+](=O)[O-])c1O	i	i	nt	i	i	nt	nt	nt	nt	nt
O=C(NCC1CCCO1)C1CCCN1C(=O)Nc1ccc(Cl)c(Cl)c1 (configuration not stated)	i	5.0[inhibitor]	i	53	4.0[inhibitor]	i	i	i	i	i
O=C(COc1ccc(F)c(Cl)c1)Nc1ccc(N2CCOCC2)cc1	nt	nt	i	i	nt	nt	nt	nt	nt	nt
CN(C)C(CNc1ccc(S(C)(=O)=O)cc1[N+](=O)[O-])Cc1ccccc1 (configuration not stated)	i	i	i	i	i	nt	nt	nt	nt	nt
COc1cc(OC)cc(C(=O)NCc2ccc3c(c2)cc(C)n3C)c1	i	nt	i	82	47[inhibitor]	i	i	i	i	i
N#Cc1cccc(C(=O)Nc2ccc(S(=O)(=O)Nc3nccs3)cc2)c1	nt	nt	i	i	nt	nt	nt	nt	nt	nt
COc1ccc(C(=O)C2CCCN(Cc3cnc(N4CCOCC4)s3)C2)cc1F (configuration not stated)	i	i	i	i	i	nt	nt	nt	i	i
Cc1cc2cc(CNC(=O)c3ccc4c(c3)OCO4)ccc2n1C	i	-11	i	i	65[inhibitor]	i	i	i	i	i
COc1ccc(OC)c(Nc2nc(NCc3ccco3)c3ccccc3n2)c1	24	206	i	46	i	i	i	i	i	i
Cc1nc2ccc(-c3nc4ccc(N)cc4[nH]3)cc2[nH]1	nt	nt	i	88	25[inhibitor]	i	i	i	i	i
COCCN1C(=O)/C(=C/c2ccc(N3CCCC3)cc2)SC1=S	i	59[inhibitor]	i	57	i	i	i	i	i	i
CC1CCN(CCOc2ccc(OCc3ccccc3)cc2)CC1	i	i	i	i	i	nt	nt	nt	nt	nt
CCOC(=O)Cc1csc(NC(=O)c2ccc(C)c(S(=O)(=O)N3CCOCC3)c2)n1	nt	nt	i	i	nt	nt	nt	nt	nt	nt
CCN1/C(=C/c2ccc3cc(C)ccc3[n+]2CC)Sc2ccccc21	i	14[inhibitor]	nt	55	i	i	i	i	i	i
O=C(NCc1ccccc1)c1cccc(COc2ccccc2Cl)c1	nt	nt	i	i	nt	nt	nt	nt	i	i
O=C(/C=C/c1ccco1)Nc1ccc(-c2nc3ccccc3[nH]2)cc1	i	47[inhibitor]	i	49	35[inhibitor]	i	i	i	i	i
COCCNC(=O)C(c1ccc(C)o1)N(Cc1ccc(F)cc1)C(=O)Cn1nnc2ccccc21 (configuration not stated)	i	i	i	i	i	nt	nt	nt	nt	nt
NC(=O)CC(NC(=O)c1cccc(Br)c1)c1ccc(N2CCCCCC2)c([N+](=O)[O-])c1 (configuration not stated)	i	i	i	i	i	nt	nt	nt	nt	nt
CN(C)CCCN(C(=O)CCSc1ccccc1)c1nc2cc3c(cc2s1)OCO3	i	153	i	68	i	i	i	i	i	i
CCN(C(=O)COC(=O)c1cc(=O)[nH]c2ccccc12)C1CCS(=O)(=O)C1 (configuration not stated)	i	37[inhibitor]	i	49	37[inhibitor]	i	i	i	i	i
SMILES	MEKK2 mut-MEK5	MEKK2 WT-MEK5	B2AR ag	GRK2 aptamer HTS	MEKK3 PB1 HTS	MEKK2wt confirm	MEKK2mut confirm	MEKK3 confirm	GRK2 CP1	Aptamer quench SP	others
O=C(Cn1nc(CNc2ccc(Br)cc2)[n+]2c1CCCCC2)c1ccc([N+](=O)[O-])cc1	i	146	i	86	i	i	i	i	i	i
O=C(CSc1n[nH]c(-c2ccc(Br)cc2)n1)N1CCOCC1	nt	nt	i	i	nt	nt	nt	nt	i	i
O=C(NCCN1CCCCC1)c1ccc2c(c1)OCCO2	i	i	i	i	i	nt	nt	nt	nt	nt
CCN(CC)CCOC(=O)c1ccc(N/C=C(/C#N)c2nc(-c3cc4ccccc4oc3=O)cs2)cc1	i	36[inhibitor]	i	100	15[inhibitor]	14[inhibitor]	i	13	97	38
CCOc1ccccc1NC(=O)CSc1nc(N)c(C#N)cc1C#N	i	i	i	i	i	nt	nt	nt	nt	nt
Cc1ccc(-c2nn(-c3ccccc3)cc2/C=C/C(=O)OCC(=O)NC2CC2)o1	i	i	i	78	131	i	i	i	i	i
CC(C)n1nc(C(=O)OCC(=O)NCCc2ccc(S(N)(=O)=O)cc2)c2ccccc2c1=O	nt	nt	i	nt	nt	nt	nt	nt	nt	nt

Screening results from PubChem.
